High-throughput results as filed in PubChem BioAssay.
HPGD block – qHTS Assay for Inhibitors of HPGD (15-Hydroxyprostaglandin Dehydrogenase) | 4.3% of 150,000 active | 15-hydroxyprostaglandin dehydrogenase [NAD(+)] (Homo sapiens), P15428 | AID 894, 2007 | Potency, µM, inactives show at the highest dose activity change, negative = inhibition, hits mostly inhibitors | purified HPGD, NADH fluorescence kinetic, PGE2 substrate; note: potency is the fitted concentration of half-maximal effect; % is set by controls: 0 for no effect and ±100 for the full control effect
Target sequence (P15428 whole entry, looked up): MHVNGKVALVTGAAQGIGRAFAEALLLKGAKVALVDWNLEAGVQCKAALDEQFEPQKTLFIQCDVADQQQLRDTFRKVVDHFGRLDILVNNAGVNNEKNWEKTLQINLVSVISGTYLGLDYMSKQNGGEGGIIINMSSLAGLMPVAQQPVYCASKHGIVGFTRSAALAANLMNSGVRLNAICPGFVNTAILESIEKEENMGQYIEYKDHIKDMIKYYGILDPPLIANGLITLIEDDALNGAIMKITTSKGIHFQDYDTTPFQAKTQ
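20 nM HPGD preincubated 15 min at room temperature with compound in 50 mM Tris-HCl pH 8, 0.01% Tween 20. Started with 1 mM NAD+ and 30 uM prostaglandin E2; NADH fluorescence (360/450 nm) read 5 times over 30-s intervals, last minus first.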
JMJD2E inh – qHTS Assay for Inhibitors of Human Jumonji Domain Containing 2E (JMJD2E). JMJD2E catalytic domain, FDH-coupled NADH fluorescence (FDH is formaldehyde dehydrogenase). Potency, µM (highest dose often 57.1 µM), for the others: at the highest dose activity change, negative = inhibition, most hits filed as inhibitors. 1.6% of 230,000 active. AID 2147, 2009;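 note: potency is the fitted concentration of half-maximal effect; 0% = wells with enzyme and -100% = buffer wells without enzyme; nearly all actives have a fitted effect of over 50% in size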
Target sequence (B2RXH2 1-337 limits assumed): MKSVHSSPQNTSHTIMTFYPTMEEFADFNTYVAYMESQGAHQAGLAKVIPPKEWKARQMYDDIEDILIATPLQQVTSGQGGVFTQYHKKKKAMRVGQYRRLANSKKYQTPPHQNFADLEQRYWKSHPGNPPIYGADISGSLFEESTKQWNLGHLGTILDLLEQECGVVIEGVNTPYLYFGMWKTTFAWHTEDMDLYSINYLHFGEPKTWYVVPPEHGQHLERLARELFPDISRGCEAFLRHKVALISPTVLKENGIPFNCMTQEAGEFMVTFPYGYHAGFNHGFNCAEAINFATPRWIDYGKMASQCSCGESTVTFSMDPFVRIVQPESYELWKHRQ
HttQ103 aggreg – qHTS Multiplex Assay to Identify Dual Action Probes in a Cell Model of Huntington: Aggregate Formation (GFP); PC12 HttQ103-GFP aggregates, Acumen cytometry, 40 h; Potency, µM (highest dose often 46.1 µM), inactives show at the highest dose activity change, negative = inhibition, most hits filed as inhibitors; 1.1% of 220,000 active; AID 1688, 2009; active = well fitted curve in the direction sought with a large enough effect; inconclusive = small, poorly fitted or top-dose-only effect, or another doubt; inactive = no such curve, though single readings can be large; an effect the other way counts as inactive or inconclusive; note: potency is the fitted concentration of half-maximal effect; % is set by controls: 0 for no effect and ±100 for the full control effect; nearly all actives have a fitted effect of over 60% in size
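PC12 cells with ecdysone-inducible HTT exon1 Q103-GFP, induced by 100 nM tebufenozide, given compounds in a concentration series. GFP aggregates (1–25 um, 6 SD above background) counted in lysates by laser-scanning cytometry, 488 nm excitation.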
HTT cytoprotect – qHTS Multiplex Assay to Identify Dual Action Probes in a Cell Model of Huntington: Cytoprotection (ATP). PC12 HTT-Q103 induced, cytoprotection, ATP luminescence, 40 h. Potency, µM (series often up to 56.4 µM), inactives show cytoprotection (ATP increase), usual class: activators. 0.14% of 230,000 active. AID 1471, 2008; active = well fitted curve in the direction sought with a large enough effect; inconclusive = small, poorly fitted or top-dose-only effect, or another doubt; inactive = no such curve, though single readings can be large; an effect the other way counts as inactive or inconclusive; note: potency is the fitted concentration of half-maximal effect; % of control where 0% means no effect; nearly all actives have a fitted effect of over 45% in size
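Stable PC12 Q103-GFP cells in serum-supplemented, phenol red-free DMEM; induction by tebufenozide at 100 nM final; compound dose series; cell viability quantified luminescently from ATP.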
ALDH1A1 block – qHTS Assay for Inhibitors of Aldehyde Dehydrogenase 1 (ALDH1A1); Purified ALDH1A1, NADH fluorescence, propionaldehyde substrate; AID 1030, 2008; 7.3% of 220,000 active; Potency, µM (titrated, usually from 75.3 µM), for the others: at the top dose activity, negative = inhibition, actives largely listed as inhibitors; Aldehyde dehydrogenase 1A1 (Homo sapiens), P00352;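 note: potency is the fitted concentration of half-maximal effect; plate controls were no enzyme wells and a reference inhibitor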
CBFb-RUNX1 inh – qHTS Assay for Compounds Blocking the Interaction Between CBF-beta and RUNX1 for the Treatment of Acute Myeloid Leukemia | AlphaScreen CBFb-His/RUNX1-biotin binding, biochemical | Potency, µM (titrated, usually from 59.8 µM), without a hit: top-dose activity, negative = inhibition, hits mostly inhibitors | 230,000 tested, under 10 active; active = well fitted curve in the direction sought with a large enough effect; inconclusive = small, poorly fitted or top-dose-only effect, or another doubt; inactive = no such curve, though single readings can be large; an effect the other way counts as inactive or inconclusive; note: % of control where 0% means no effect
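Inhibition was taken as any reduction in AlphaScreen signal from the CBF-beta–RUNX1 pair (His and biotin tags, 30 nM each), measured after compound (15 min) and bead (90 min) incubations at room temperature.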
Active calls of the source: *; i = inactive; ? = inconclusive; · = not tested or not shown; [ ] = remark or other dose. Rows were chosen to be rich in hits. Some 9.8% of all compounds tested hit in one or more screens of this group. Unless noted, calls come from the whole dose curve; as a rule, active = well fitted inhibition curve with a large enough effect (not every such curve was filed as active); inconclusive = small, poorly fitted or top-dose-only effect, or another doubt; inactive = no such curve, though single readings can be large or run the other way.

SMILES	HPGD block	JMJD2E inh	HttQ103 aggreg	HTT cytoprotect	ALDH1A1 block	CBFb-RUNX1 inh
Cc1ccc(-n2cccc2/C=C2\C(=N)N3N=C(C(C)C)SC3=NC2=O)cc1	·	5%	4%	-14%	16µM*	-11%
O=C(Oc1c(CN2CCOCC2)cc(Cl)c2cccnc12)c1ccccc1	·	-20%	?	-146%	-4%	?
O=C1C=C(NCCc2cc(Br)c(O)c(Br)c2)C(=O)c2ncccc21	-11%	·	·	-73%[10 µM]	1.6µM*	·
COc1ccccc1NC(=S)NNC(=S)Nc1ccc(OC(F)F)cc1	-19%	-1%	-8%	15%[10 µM]	7.1µM*	-5%
COc1ccc(CS(=O)(=O)/C(Cl)=C(/Cl)C(=O)Nc2ccc(OC)nc2)cc1	-9%	-3%	?	-26%[10 µM]	1.6µM*	0%
COC(=O)[C@H](Cc1ccccc1)NC(=O)NCCC1=CCCCC1	-14%	12%	9%	9%[10 µM]	12%	-3%
NCC[C@H](N)C(=O)O	4%	·	·	-4%[10 µM]	9%[13.5 µM]	·
Oc1c(CN2CCc3ccccc3C2)cc(Cl)c2cccnc12	-14%	22µM*	?	-81%	1%	·
O=C(Oc1ccccc1OC(=O)N1CCOCC1)N1CCOCC1	5%	-2%	-1%	13%	4%	4%
Cc1ccc(NC(=S)/C(=C(\[O-])c2ccc(F)cc2)[n+]2ccccc2)cc1	·	-13%	-8%	-35%	10µM*	-13%
O=C(c1ccccc1)N1CCCCC(Cl)C1=O (centres undefined)	·	-14%	6%	-18%[10 µM]	?	6%
Oc1ccc(/C=N/NC(=S)NC2CC3CCC2C3)cc1 (centres undefined)	·	-13%	9%[9.22 µM]	0%[10 µM]	7.1µM*	-14%
CC1CCN(S(=O)(=O)c2ccc3c(c2)oc(=O)n3CC(=O)N2c3ccccc3CC2C)CC1 (centres undefined)	-9%	2%	-21%	8%	5%	-9%
COc1ccc2nc(SCC(=O)Nc3ccc(S(=O)(=O)N4CCCC4)cc3)c(C#N)cc2c1	-13%	?	20%	-7%	?	11%
Cc1c(C(=O)Nc2ccccc2C(=O)N2CCCC2)cccc1[N+](=O)[O-]	·	1%	7%[9.22 µM]	-16%	6%	4%
S=c1[nH]cc(-c2ccccc2)n1-c1ccccc1Cl	18µM*	-1%	-6%	·	0.89µM*	-19%
COc1ccc(Cl)cc1NC(=O)CNc1ccccc1CN(C)C1CCCCC1	·	-20%	-15%	-17%[10 µM]	8.9µM*	6%
COCCCN1C(=O)/C(=C/c2ccc(CNS(=O)(=O)c3ccccc3)o2)C(C(=O)OC)=C1C	·	?	0%[9.22 µM]	-8%	35µM*	-11%
CCc1ccccc1NC1=NCC(=O)N1C1CCCC1	·	5%	17%[9.22 µM]	6%[10 µM]	-6%	1%
CC(C)c1ccc(NC(=O)c2cccc(Br)c2)cc1	·	-4%	-12%	-73%	-3%	11%
CCC(C)c1ccc(NC(=S)Nc2ccc(OC)c(OC)c2)cc1 (centres undefined)	1%	-2%	-5%	15%[10 µM]	28µM*	1%
Cc1ccc(-c2nnc(N3CCN(C(=O)CN4C(=O)c5ccccc5C4=O)CC3)c3ccccc23)cc1	·	·	·	1%[0.074 µM]	·	·
CCOc1ccc(-n2c(N)c(C(=O)NCc3ccco3)sc2=S)cc1	32µM*	-4%	5%	-10%	22µM*	-13%
O=C(C1CCCN(S(=O)(=O)c2ccc(F)cc2)C1)N1CCCC1 (centres undefined)	2%	6%	-2%	-38%	2%	5%
COc1cc(CC(=O)OCC(=O)Nc2ccc(N3CCOCC3)cc2)cc(OC)c1OC	·	-7%	19%	-49%	-13%	-1%
SMILES	HPGD block	JMJD2E inh	HttQ103 aggreg	HTT cytoprotect	ALDH1A1 block	CBFb-RUNX1 inh
OCCN1CCN(C(c2cccs2)c2ccc3cccnc3c2O)CC1 (centres undefined)	3.5µM*	8.9µM*	32%	-18%[0.074 µM]	1.3µM*	-29%
CC1(C)CC(=O)c2c(oc3cc(O)c(O)cc23)C1	6.3µM*	13µM*	-14%	-30%	2µM*	?
COc1cccc(N2CN(C3CCCCC3)CNC2=S)c1	·	-4%	-22%[9.22 µM]	4%[10 µM]	-4%	13%
CC(=O)CCc1oc2ccc([N+](=O)[O-])cc2c1-c1ccc(C)o1	·	-3%	-11%[9.22 µM]	-14%[10 µM]	10µM*	-10%
Cc1ccc(SCc2[nH]nc3c2C2(CCSCC2)C(C#N)=C(N)O3)cc1	-14%	-8%	6%	-4%	10µM*	-5%
Cc1ccc(NC(=O)CNc2ccccc2CN(C)C2CCCCC2)cc1	·	-1%	-10%	-30%	20µM*	-4%
Cc1ccc(O)c(-c2cc(-c3cccc(F)c3)n[nH]2)c1	16µM*	-8%	19%	-26%	-5%	4%
CC1Cc2ccccc2N1C(=O)c1ccc(N2CCCCC2)c([N+](=O)[O-])c1 (centres undefined)	-19%	0%	?	0%[10 µM]	22µM*	?
CN(C(=S)Nc1ccc(SC(F)F)cc1)c1ccc(O)cc1	-13%	?	?	25%[1.9 µM]	6.3µM*	-15%
CC(C)Sc1oc(-c2ccco2)nc1S(=O)(=O)c1ccc(F)cc1	-24%	-18%	-4%	3%[1.9 µM]	20µM*	-3%
Clc1ccc(CSc2nnc(-c3ccncc3)o2)cc1	-8%	-1%	10µM*	-1%	3%	6%
COc1ccc(-n2cc(CN(C)C(C)c3ccncn3)c(-c3cccc(F)c3)n2)cc1 (centres undefined)	·	?	0%	-39%	25µM*	15%
CCOC(=O)c1c(NC(=O)C2CCCO2)sc(C(N)=O)c1C (centres undefined)	-10%	3%	-4%	-34%[10 µM]	?	2%
